In the library only some 19% were active in any assay of this set; here they are far more common.
IL-1B inflam inh – inflammasome signaling inhibition, IL-1 beta readout; activity change, % at 57.5 µM; THP-1 LPS/ATP IL-1B secretion, AlphaLISA, 16 h; hits give low values; AID 743279; hit rate 4.7% among 360,000; in the data active means activity change below about -50%; inconclusive means mostly about -30% to -49%
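Secreted IL-1B measured by AlphaLISA bead assay after 16 h compound exposure of THP-1 cells; compounds (final up to 57.5 uM) added 1 h before LPS (250 ng/mL) and ATP (1.25 mM) stimulation; lower signal means less secretion.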
DT40 TDP1 no CPT – qHTS for Inhibitors of human tyrosyl-DNA phosphodiesterase 1 (TDP1): qHTS in cells in absence of CPT; DT40 Tdp1-/- hTDP1 cells, no CPT, ATP luminescence, 48 h; hit rate 15% among 420,000; Potency, µM (highest dose often 46.2 µM), for the others: top-dose activity change, negative = growth inhibition, most hits filed as inhibitors; AID 686978, 2013; further: potency means the concentration at half of the fitted maximal effect; nearly all actives have a fitted effect of over 55% in size
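Readout: luminescence from CellTiter-Glo after 30 min in the dark at RT. Cells: DT40 Tdp1-/- with stable hTDP1, 400/well. Exposure: compounds alone, ≥48 hr, 37 °C.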
HT1080 IDH1KD tx – toxicity to HT-1080 IDH1 knockdown cells (counter line). Potency, µM (titrated, usually from 46.1 µM), inactives show top-dose activity, negative = toxicity, most hits filed as cytotoxic. AID 686971. hit rate 2% among 360,000. HT-1080 IDH1 knockdown viability, ATP luminescence, 48 h;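 further: potency means the concentration at half of the fitted maximal effect; 0% = DMSO wells and -100% = cell-free medium wells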
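Viability of IDH1-knockdown HT-1080 fibrosarcoma cells was assessed by CellTiter-Glo after 48 h at 37 °C with titrated compound; concentration-effect curves were classified by fit quality and response size.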
ELG1 DNA repair – ELG1-dependent DNA repair inhibition. Potency, µM (top dose mostly 46.1 µM), for inactives: at the top dose activity change, negative = inhibition, most hits filed as inhibitors. AID 504467. HEK293T ELG1-luciferase reporter, luminescence, 16 h; DNA damage induced by 5-fluorouridine. hit rate 2.3% among 330,000; further: potency means the concentration at half of the fitted maximal effect; nearly all actives have a fitted effect of over 55% in size
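In this reporter screen, reduction of luminescence relative to DMSO vehicle indicated activity. Compounds and 5-fluorouridine were added together to 2,000 cells per well, incubated for 16 hr at 37 °C, then developed with ONE-Glo.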
DT40 TDP1 CPT – growth inhibition of DT40 Tdp1-/-;hTDP1 cells with camptothecin (screen for TDP1 inhibitors). Potency, µM (top dose mostly 46.2 µM), for the others: top-dose activity change, negative = growth inhibition, usual class: inhibitors. chicken DT40 Tdp1-/-;hTDP1 cells + 20 nM CPT, ATP luminescence, 48 h. AID 686979. hit rate 12% among 420,000; further: potency means the concentration at half of the fitted maximal effect; nearly all actives have a fitted effect of over 55% in size
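Chicken DT40 Tdp1-/- cells complemented with human TDP1, 400 cells/well, exposed to compounds plus 20 nM camptothecin for at least 48 h at 37 C; viability read as ATP content by CellTiter-Glo luminescence.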
HT1080-NT tox – kills 2HG-producing HT-1080-NT fibrosarcoma cells; hit rate 1.6% among 360,000; HT-1080-NT fibrosarcoma viability, CellTiter-Glo ATP luminescence, 48 h; Potency, µM (series often up to 46.1 µM), without a hit: at the highest dose activity, negative = less viability, actives largely listed as cytotoxic; AID 686970;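 further: NT is the 2HG producing partner of a matched IDH1 knockdown line; potency means the concentration at half of the fitted maximal effect; 0% = DMSO-treated cells and -100% = media-only wells without cells; nearly all actives have a fitted effect of over 55% in size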
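Luminescent CellTiter-Glo readout after 48 hours of compound exposure at 37 degrees C defined viability of HT-1080-NT cells. Activity was normalized to DMSO wells and cell-free media wells; concentration-response curves were fitted and assigned curve classes.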
An asterisk follows results filed as active; i = inactive; ? = inconclusive; · = not tested or not shown; [ ] = remark or other dose. Unless noted, the call rests on the fitted dose curve; in most records, active means well fitted curve in the direction sought with a large enough effect; inconclusive means small, poorly fitted or top-dose-only effect, or another doubt; inactive means no such curve, though single readings can be large; an effect the other way counts as inactive or inconclusive. Unless noted, on the % scale 0 is the no-effect control and ±100 the full control effect.

SMILES	IL-1B inflam inh	DT40 TDP1 no CPT	HT1080 IDH1KD tx	ELG1 DNA repair	DT40 TDP1 CPT	HT1080-NT tox
Cc1csc(NC(=O)CSc2nc3[nH]ncc3c(=O)[nH]2)n1	3.7	29.1µM*	10.1%	6.6%	?	-2.0%
COc1cccc(C(=O)NCC(=O)N/N=C/c2cn[nH]c2-c2ccccc2)c1	39.5	-29.3%	-5.0%	-4.0%	4.8%	1.6%
COc1ccc(N2CCN(S(=O)(=O)CCNC(=O)Cc3ccc(OC)c(OC)c3)CC2)cc1	·	-23.5%	·	·	-27.6%	·
CCN(CC)S(=O)(=O)c1ccc(C)c(NC(=S)Nc2cccc(S(=O)(=O)N3CCCCCC3)c2)c1	?	23.1µM*	?	-25.3%	?	-1.3%
COc1ccc(C(=O)N2CCCC(C(=O)O)C2)c2ccccc12 (stereo not given)	17.5	7.8%	3.0%	0.3%	1.5%	3.5%
CN(C1CCCCC1)S(=O)(=O)c1ccc2c(c1)c(=O)c(C(=O)NCc1ccccc1Cl)cn2C	·	0.9%	·	·	-13.7%	·
O=C(CN1Cc2ccccc2C1=O)Nc1cc(F)ccc1F	·	-5.3%	·	·	5.8%	·
CCOC(=O)c1cccc(Nc2ccc3cc(S(=O)(=O)N4CCCCC4)ccc3n2)c1	·	20.6µM*	·	·	23.1µM*	·
CC(C)C[C@@H](CN1CCC[C@H]1CN1C(=O)C(=O)NC[C@@H]1Cc1ccc(O)cc1)N1C[C@H](Cc2ccc(O)cc2)N(CC2CCCCC2)C(=O)C1=O	0.0	-2.4%	-22.3%	·	-0.3%	?
O=C(Cc1cccs1)NNC(=S)NC(=O)c1ccccc1	0.0	14.6µM*	-15.4%	-0.7%	?	-1.0%
O=C(Nc1ccc2c(c1)OCCO2)C1c2ccccc2OCC(=O)N1Cc1cccnc1 (stereo not given)	-14.4	-1.3%	10.8%	·	8.9%	24.4%
CC(=O)c1ccc(N2CCN(C(=O)c3cc(-c4cccnc4)nc4ccc(Br)cc34)CC2)cc1	-10.7	18.4µM*	1.9%	16.4µM*	?	-14.4%
CC1C(=O)CC(c2ccccc2)N(C)C1c1ccccc1 (stereo not given)	-6.5	-27.2%	-1.2%	-2.4%	?	-25.8%
Cc1ccc(C)c(N(CC(=O)NC2CCCC2)C(=O)CCC(=O)Nc2nccs2)c1	?	-25.3%	-15.4%	-2.7%	-8.4%	-10.5%
COc1ccccc1OCC(O)Cn1c(Br)nc2c1c(=O)[nH]c(=O)n2C (stereo not given)	34.5	14.6µM*	-1.3%	?	?	-7.3%
C=CCNc1cc(=O)n(Cc2ccccc2)c(=O)[nH]1	17.7	18.4µM*	6.8%	·	?	10.6%
CCOC(=O)c1ccc(S(=O)(=O)N2CCN(C(=O)C3CSC4(C)CCC(=O)N34)CC2)cc1 (stereo not given)	-16.3	?	-7.9%	1.4%	-28.2%	-1.2%
C=CCc1cccc(/C=N/NC(=O)C(C)Nc2cccc(C)c2)c1O (stereo not given)	35.1	2.91µM*	?	?	4.11µM*	?
C[C@@H]1CN([C@@H](C)CO)C(=O)c2cc(C#Cc3ccccc3)cnc2O[C@@H]1CN(C)Cc1ccccn1	-15.3	?	-17.4%	·	?	-9.6%
Cc1ccc(CNC(=O)c2cc3c(=O)n(C)c4ccccc4c3n2C)cc1	-1.2	?	11.0%	11.0%	?	4.1%
Cc1cc(Cl)ccc1OCCSc1nnc(-c2cccs2)o1	·	?	·	·	-1.1%	·
Cc1cc(/C=C2\C=Cc3ccccc32)ccc1N(C)C	·	-20.7%	·	·	?	·
CCOC(=O)C1CCN(C(=O)c2c(C)oc3c2C(=O)c2ccccc2C3=O)CC1	-75.7*	7.31µM*	-14.7%	?	5.17µM*	-5.9%
CCc1ccc(C(=O)c2cnc3ccc(F)cc3c2S(=O)(=O)c2ccccc2)cc1	·	5.8µM*	·	·	5.17µM*	·
COc1ccc2c(c1)CC/C(=C\Nc1ccc3c(c1)OCO3)C2=O	-87.1*	?	4.7%[9.24 µM]	?	14.6µM*	?
SMILES	IL-1B inflam inh	DT40 TDP1 no CPT	HT1080 IDH1KD tx	ELG1 DNA repair	DT40 TDP1 CPT	HT1080-NT tox
CCNC(=O)c1ccc(C)c(-n2c(C)nc3cccnc32)c1	·	-0.7%	·	·	4.1%	·
COc1ccccc1NC(=O)C1=C(C)Nc2nc(SCc3ccccc3F)nn2C1c1cccnc1 (stereo not given)	·	10.3µM*	·	·	14.6µM*	·
CCC1(O)CC2CN(CCc3c([nH]c4ccccc34)C(C(=O)OC)(c3cc4c(cc3OC)N(C=O)C3C(O)(C(=O)OC)C(OC(C)=O)C5(CC)C=CCN6CCC43C65)C2)C1 (stereo not given)	25.5	0.146µM*	?	·	0.092µM*	0.0058µM*
CC(=O)c1ccccc1C(=O)N1CCCC(CCC(=O)N2CCN(c3ccccn3)CC2)C1 (stereo not given)	i	-27.6%	-2.9%	23.1µM*	-12.7%	-2.2%
COc1ccc(S(=O)(=O)N2CCOCC2)cc1NC(=O)c1cccc(-n2cccc2)c1	1.9	?	-5.3%	-18.2%	?	6.0%
COc1ccc(C(CNC(=O)Cc2cccs2)N(C)C)cc1 (stereo not given)	29.1	0.6%	-7.6%	11.4%	-2.0%	-7.6%
CCCN1CCN(C(=O)C2CCN(S(=O)(=O)c3c(C)noc3/C=C/c3ccc(C)cc3)CC2)CC1	?	20.6µM*	?	-7.2%	20.6µM*	16.4µM*
COc1cc(CCC(=O)OCC(=O)Nc2ccc(F)c(F)c2)cc(OC)c1OC	6.9	-11.1%	-3.2%	0.0%	-4.2%	-1.4%
O=c1ncn(-c2ccccc2C(F)(F)F)c2ncccc12	3.6	-1.3%	11.4%	6.7%	0.0%	16.7%
CCOC(=O)C1(S(=O)(=O)c2ccc(Cl)cc2)CCN(Cc2ccc(Cl)cc2)CC1	-29.1	18.4µM*	-28.7%	-15.7%	16.4µM*	-28.1%
CC(C)C(C)NC(=O)CN1C(=O)NC(c2ccccc2)(c2ccccc2)C1=O (stereo not given)	-66.8*	0.4%	-0.2%	-11.1%	8.2%	-0.4%
O=C1C(F)=CC(COC(c2ccccc2)(c2ccccc2)c2ccccc2)OC1n1cc(F)c(=O)[nH]c1=O (stereo not given)	-101.3*	1.46µM*	20.6µM*	·	1.64µM*	?
CC(C)(C)c1ccc(C(=O)N2CCNC(=O)C2CC(=O)Nc2ccc(F)cc2)cc1 (stereo not given)	i	-19.1%	-0.5%	-1.9%	-8.9%	-5.9%
COc1ccc(OC)c(NC(=O)CSc2nccn2-c2cc(C)cc(C)c2)c1	·	16.4µM*	·	·	14.6µM*	·
O=C(Nc1ccccn1)c1cccc(S(=O)(=O)N2CCc3ccccc3C2)c1	-55.6*	?	-10.0%	?	-22.7%	-13.5%
COc1ccccc1CNC(=O)C(=O)NCC1OCCN1S(=O)(=O)c1ccc(Br)cc1 (stereo not given)	i	?	-0.6%	?	?	-5.5%
Cc1ccc(C)c(NS(=O)(=O)c2cc(C(=O)NCc3ccccn3)ccc2C)c1	-3.2	29.1µM*	-7.9%	-3.2%	?	-1.6%
CCCCCCNC(=O)O[C@@]12CN(S(=O)(=O)c3ccc(C)cc3)C[C@]1(O)Cn1c(=O)n(CCCCCC)c(=O)n1C2	-8.1	?	-5.5%	·	0.3%	7.6%
